Experimental data from PubChem BioAssay AID720518 (National Center for Advancing Translational Sciences (NCATS), 2013).
Results filed as inconclusive are left out. Values without a mark were called inactive. Calls follow the shape of the full dose curve.

Assay: qHTS for Inhibitors of Cell Surface uPA Generation: Wild-type Protective Antigen (WT-PrAg) Counterscreen for Cherry-picked Compounds; also: 0% is about no effect
Conditions: cells, WT protective antigen toxicity counterscreen; series mostly up to 115 µM; activity (protection): at the top concentration

Compound | activity (protection) [%]
CC(C)N1CCc2c(sc(NC(=O)Cc3ccccc3)c2C(N)=O)C1 | -0.213
CC(=O)Oc1ccccc1C(=O)Nc1ccccc1C(=O)N1CCCC1 | -0.405
O=C(NCC1CCCO1)c1c(O)c2cccc3c2n(c1=O)CCC3 (configuration not stated) | -2.22
CCN(CC)CCCNC(=O)c1cn(C)c(=O)c2c1c1ccccc1n2C | 4.64
NC(=O)CC(NC(=O)Cc1cccc2ccccc12)c1ccc(N2CCN(c3ccccc3)CC2)c([N+](=O)[O-])c1 (configuration not stated) | 0.0175
Cc1cc(C)n2nc(CNS(=O)(=O)c3ccc(F)c(C)c3)nc2n1 | -0.539
Cc1cc(=O)[nH]c(=S)[nH]1 | -1.26
COc1ccc([C@H]2CC(=O)C=C(c3ccc(CNC(=O)OC(C)(C)C)cc3)C2)cc1 | -1.05
Cn1c(CN2CCCC2)nc2cc(NC(=O)COc3ccccc3)ccc21 | -1.34
CC(CCc1ccccc1)NC(=O)c1ccc(NC(=O)c2cccc(Br)c2)cc1 (configuration not stated) | -0.0435
O=C(NCc1ccccn1)C1CCN(C(=O)c2cc3sccc3n2Cc2ccc(F)cc2)CC1 | -1.98
Cc1cnc(CNC(=O)C2CCC(=O)N(CCc3cccc(F)c3)C2)[nH]1 (configuration not stated) | -0.804
Cc1ccc(S(=O)(=O)N(C)c2ccc(OC(=O)c3ccc(=O)[nH]c3)cc2)cc1 | -0.512
CC1CCCN(S(=O)(=O)c2cccc([N+](=O)[O-])c2)C1 (configuration not stated) | 0.828
CCN(CC)C(=O)Cn1cc(/C=C(\C#N)C(=O)NC2CC2)c2ccccc21 | 2.13
CC(=O)c1cnc2nc(SCc3cccc(C)c3)nn2c1C | -1.51
N#CCCN(C(=O)COC(=O)c1ccc2c(c1)NC(=O)CS2)c1ccc2c(c1)OCCO2 | -1.25
